# Assay results as given in PubChem BioAssay (Tox21).
# Where “and” joins values, the source holds several entries; their conditions need not be identical. Equal values may be shown once. Inconclusive results are not listed. Where a call stands in place of a potency, no number is given. A structure can be active in one record and inactive in another. Calls of active or inactive are those of the source. Unless noted, calls follow the shape of the dose curve; as a rule, active = well fitted curve in the direction sought with a large enough effect in the repeat runs; inconclusive = weak or mixed curves; inactive = no such curve, though single readings can be large; an effect the other way counts as inactive or inconclusive.
# Assays:
# [1] = Caspase-3/7 induction in CHO-K1 cells by small molecules, qHTS cell viability counter screen (AID 1346979); also: nearly all actives have a fitted effect of over 35% in size; also: potency is read from the fitted curve at half-maximal effect
# Summary of the method: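 Seeding: 1,500 CHO-K1 cells/well. Rest: 5hr, 37C. Treatment: compounds in DMSO, 16hr. Read: CellTiter-Fluor, 1hr, fluorescence.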
# [2] = Caspase-3/7 induction in CHO-K1 cells by small molecules, qHTS assay (AID 1346980); also: nearly all actives have a fitted effect of over 15% in size
# Summary of the method: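 Wild-type CHO-K1 cells exposed to compounds for 17hr at 37 C, 5% CO2. Caspase-3/7 activity then measured by Caspase-Glo 3/7 luminescence after 30min at room temperature.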
# [3] = Caspase-3/7 induction in HepG2 cells by small molecules, qHTS cell viability counter screen (AID 1346981); also: nearly all actives have a fitted effect of over 30% in size; also: potency is read from the fitted curve at half-maximal effect
# Summary of the method: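 Counter screen for cytotoxicity: HepG2 exposed 16 hr to compounds, then CellTiter-Fluor viability signal (fluorescence, 1 hr reagent incubation).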
# [4] = biological target: Nuclear receptor subfamily 1 group I member 2 (Homo sapiens) (UniProt O75469); assay: Human pregnane X receptor (PXR) small molecule agonists, qHTS assay (AID 1346982); also: nearly all actives have a fitted effect of over 35% in size; also: potency is read from the fitted curve at half-maximal effect
# Nuclear receptor subfamily 1 group I member 2 (Homo sapiens), sequence (O75469 whole entry, looked up): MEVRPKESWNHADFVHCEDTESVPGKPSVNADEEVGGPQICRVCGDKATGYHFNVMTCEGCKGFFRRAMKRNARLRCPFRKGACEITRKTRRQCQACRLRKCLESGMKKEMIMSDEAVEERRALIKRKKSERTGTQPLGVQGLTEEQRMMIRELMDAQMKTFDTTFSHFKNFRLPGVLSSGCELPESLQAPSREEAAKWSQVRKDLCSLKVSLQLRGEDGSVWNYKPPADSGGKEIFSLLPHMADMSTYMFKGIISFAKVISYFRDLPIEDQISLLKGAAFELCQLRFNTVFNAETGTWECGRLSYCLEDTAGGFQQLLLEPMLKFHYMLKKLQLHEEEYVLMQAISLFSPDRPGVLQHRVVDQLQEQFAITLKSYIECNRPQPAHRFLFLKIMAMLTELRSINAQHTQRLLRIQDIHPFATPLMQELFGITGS
# Summary of the method: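 Luminescence (ONE-Glo, 30 min RT) after 24 hr compound exposure of PXR-Luc HepG2 cells; cells rested 5 hr post-plating in 5% charcoal-stripped FBS medium.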
# [5] = biological target: Nuclear receptor subfamily 1 group I member 2 (Rattus norvegicus) (UniProt Q9R1A7); assay: Rat pregnane X receptor (rPXR) activation by small molecules, qHTS assay (AID 1346983); details: rPXR luciferase reporter cells, One-Glo luminescence, 24 h; stronger effect = higher value; also: nearly all actives have a fitted effect of over 20% in size
# Nuclear receptor subfamily 1 group I member 2 (Rattus norvegicus), sequence (Q9R1A7 whole entry, looked up): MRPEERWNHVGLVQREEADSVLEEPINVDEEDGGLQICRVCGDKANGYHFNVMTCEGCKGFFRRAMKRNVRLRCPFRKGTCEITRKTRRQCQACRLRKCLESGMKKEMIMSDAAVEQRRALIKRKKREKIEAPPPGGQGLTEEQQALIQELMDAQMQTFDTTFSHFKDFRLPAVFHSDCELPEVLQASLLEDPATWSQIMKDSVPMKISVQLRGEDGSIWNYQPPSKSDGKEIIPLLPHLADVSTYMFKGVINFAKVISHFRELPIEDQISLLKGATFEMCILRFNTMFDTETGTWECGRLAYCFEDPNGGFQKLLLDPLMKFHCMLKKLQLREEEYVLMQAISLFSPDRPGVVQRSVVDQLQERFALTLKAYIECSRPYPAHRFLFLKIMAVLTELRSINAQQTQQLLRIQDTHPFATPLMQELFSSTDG
# Summary of the method: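 Cell-based rPXR activation assay: rPXR cells, 2,000 per well, rested 5hr at 37 C, then exposed to compounds in DMSO for 24 hr at 37 C. Luciferase activity read by One-Glo luminescence after 30 min at room temperature.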
# [6] = biological target: Nuclear receptor subfamily 1 group I member 2 (Homo sapiens) (UniProt O75469); assay: CYP3A4 induction through human pregnane X receptor (PXR) by small molecules, qHTS assay (AID 1346984); also: nearly all actives have a fitted effect of over 40% in size
# Summary of the method: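 DPX-2 reporter cells; 24h cpd, 37C; Luciferin-IPA 3uM final x3h; One-Glo 30 min RT; lumi read.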
# [7] = biological target: Acetylcholinesterase (Homo sapiens) (UniProt P22303); assay: Acetylcholinesterase (AChE) small molecule antagonists: fluorescence cell-based qHTS assay (AID 1347398; calls by dose curve; also: nearly all actives have a fitted effect of over 50% in size; also: potency is read from the fitted curve at half-maximal effect); details: Potency: AChE activity
# Acetylcholinesterase (Homo sapiens), sequence (P22303 whole entry, looked up): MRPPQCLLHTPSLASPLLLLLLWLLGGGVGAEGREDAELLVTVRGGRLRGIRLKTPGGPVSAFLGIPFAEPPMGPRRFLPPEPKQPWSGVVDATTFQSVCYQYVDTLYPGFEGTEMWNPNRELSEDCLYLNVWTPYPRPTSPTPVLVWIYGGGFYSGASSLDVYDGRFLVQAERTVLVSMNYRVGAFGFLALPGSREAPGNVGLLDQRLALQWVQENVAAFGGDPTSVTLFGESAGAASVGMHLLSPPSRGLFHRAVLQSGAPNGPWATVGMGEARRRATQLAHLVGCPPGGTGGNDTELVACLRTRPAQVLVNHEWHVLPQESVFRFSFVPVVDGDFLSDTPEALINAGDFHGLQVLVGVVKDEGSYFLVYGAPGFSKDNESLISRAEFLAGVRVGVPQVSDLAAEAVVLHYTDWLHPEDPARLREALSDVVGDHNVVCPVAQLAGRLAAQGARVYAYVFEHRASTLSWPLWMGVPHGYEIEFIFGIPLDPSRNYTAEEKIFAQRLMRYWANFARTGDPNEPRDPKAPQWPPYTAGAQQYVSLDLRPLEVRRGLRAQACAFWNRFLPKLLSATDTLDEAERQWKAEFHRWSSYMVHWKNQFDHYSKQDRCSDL
# Summary of the method: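 SH-SY5Y cells (2000/well), attached overnight, incubated with compound 30 min at 37 C. Acetylthiocholine plus Thiolite Green then added for 40 min at room temperature. Thiocholine fluorescence (Ex/Em 490/520 nm) reports cellular AChE activity.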
# [8] = biological target: Acetylcholinesterase (Homo sapiens) (UniProt P22303); assay: Acetylcholinesterase (AChE) small molecule antagonists: enzyme-based qHTS assay with human liver microsomes (AID 1347399; calls by dose curve; also: nearly all actives have a fitted effect of over 60% in size); details: Potency: qHTS inhibition
# Summary of the method: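 Recombinant human AChE (50 mU/mL in the enzyme mix) and human liver microsomes (0.25 mg/mL final) were preincubated with compound and NADPH (0.25 mg/mL final) for 30 min at 37 C. Acetylthiocholine/DTNB was then added; thiocholine was read colorimetrically after 10 min at room temperature.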
# [9] = biological target: Cytochrome P450 2D6 (Homo sapiens) (UniProt P10635); assay: Cytochrome P450 Family 2 Subfamily D Member 6 (CYP2D6) small molecule antagonists: luciferase reporter qHTS assay (AID 1671196); also: nearly all actives have a fitted effect of over 50% in size; also: potency is read from the fitted curve at half-maximal effect
# Cytochrome P450 2D6 (Homo sapiens), sequence (P10635 whole entry, looked up): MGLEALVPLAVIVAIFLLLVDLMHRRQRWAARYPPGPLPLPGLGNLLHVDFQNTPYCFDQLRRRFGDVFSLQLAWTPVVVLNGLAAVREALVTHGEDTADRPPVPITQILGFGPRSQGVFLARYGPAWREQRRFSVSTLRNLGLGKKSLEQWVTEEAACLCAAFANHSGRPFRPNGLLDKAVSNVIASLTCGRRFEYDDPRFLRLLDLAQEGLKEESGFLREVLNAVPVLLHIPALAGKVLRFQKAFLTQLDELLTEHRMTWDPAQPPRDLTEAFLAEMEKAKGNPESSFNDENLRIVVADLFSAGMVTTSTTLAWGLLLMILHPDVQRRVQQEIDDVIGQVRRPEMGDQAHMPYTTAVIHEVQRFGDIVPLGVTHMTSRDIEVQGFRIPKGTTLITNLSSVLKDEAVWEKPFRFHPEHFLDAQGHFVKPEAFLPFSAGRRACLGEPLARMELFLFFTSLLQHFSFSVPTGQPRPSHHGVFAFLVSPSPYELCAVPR
# Summary of the method: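 Inhibition of CYP2D6 was gauged by loss of luminescence, since light produced tracks the luciferin generated from a proluciferin substrate. A 10 min room-temperature preincubation preceded 1 h NADPH-supported turnover.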
# [10] = biological target: Cytochrome P450 2C19 (Homo sapiens) (UniProt P33261); assay: Cytochrome P450 Family 2 Subfamily C Member 19 (CYP2C19) small molecule antagonists: luciferase reporter qHTS assay (AID 1671197); also: nearly all actives have a fitted effect of over 65% in size; also: potency is read from the fitted curve at half-maximal effect
# Cytochrome P450 2C19 (Homo sapiens), sequence (P33261 whole entry, looked up): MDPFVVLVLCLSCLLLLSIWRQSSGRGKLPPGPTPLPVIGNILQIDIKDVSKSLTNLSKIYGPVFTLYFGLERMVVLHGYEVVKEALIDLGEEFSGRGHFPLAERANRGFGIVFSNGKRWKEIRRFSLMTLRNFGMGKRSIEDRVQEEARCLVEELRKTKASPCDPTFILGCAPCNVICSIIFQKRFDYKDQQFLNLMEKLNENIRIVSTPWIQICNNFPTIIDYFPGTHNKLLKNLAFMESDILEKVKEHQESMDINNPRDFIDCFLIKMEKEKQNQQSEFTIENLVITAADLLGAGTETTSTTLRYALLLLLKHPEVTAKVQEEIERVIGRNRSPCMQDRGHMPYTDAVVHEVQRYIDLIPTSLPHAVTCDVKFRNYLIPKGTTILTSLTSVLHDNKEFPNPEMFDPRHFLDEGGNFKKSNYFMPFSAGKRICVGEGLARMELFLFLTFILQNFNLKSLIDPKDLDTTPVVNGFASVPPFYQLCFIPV
# Summary of the method: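 P450-Glo CYP2C19 system: enzyme-substrate mix with compound 10 min at room temperature, then NADPH regeneration solution, 1 h at 37C. Proluciferin-to-luciferin conversion detected by luminescence after 20 min with detection reagent; ketoconazole as positive control.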
# [11] = biological target: Cytochrome P450 2C9 (Homo sapiens) (UniProt P11712); assay: Cytochrome P450 Family 2 Subfamily C Member 9 (CYP2C9) small molecule antagonists: luciferase reporter qHTS assay (AID 1671198); also: nearly all actives have a fitted effect of over 50% in size; also: potency is read from the fitted curve at half-maximal effect
# Summary of the method: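 P450-Glo proluciferin substrate with CYP2C9 enzyme; 10 min RT preincubation, then NADPH regeneration 1 h at 37C; luciferin detection reagent 20 min RT, luminescence in relative luminescence units.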
# [12] = biological target: Cytochrome P450 1A2 (Homo sapiens) (UniProt P05177); assay: Cytochrome P450 Family 1 Subfamily A Member 2 (CYP1A2) small molecule antagonists: luciferase reporter qHTS assay (AID 1671199); also: nearly all actives have a fitted effect of over 50% in size; also: potency is read from the fitted curve at half-maximal effect
# Cytochrome P450 1A2 (Homo sapiens), sequence (P05177 whole entry, looked up): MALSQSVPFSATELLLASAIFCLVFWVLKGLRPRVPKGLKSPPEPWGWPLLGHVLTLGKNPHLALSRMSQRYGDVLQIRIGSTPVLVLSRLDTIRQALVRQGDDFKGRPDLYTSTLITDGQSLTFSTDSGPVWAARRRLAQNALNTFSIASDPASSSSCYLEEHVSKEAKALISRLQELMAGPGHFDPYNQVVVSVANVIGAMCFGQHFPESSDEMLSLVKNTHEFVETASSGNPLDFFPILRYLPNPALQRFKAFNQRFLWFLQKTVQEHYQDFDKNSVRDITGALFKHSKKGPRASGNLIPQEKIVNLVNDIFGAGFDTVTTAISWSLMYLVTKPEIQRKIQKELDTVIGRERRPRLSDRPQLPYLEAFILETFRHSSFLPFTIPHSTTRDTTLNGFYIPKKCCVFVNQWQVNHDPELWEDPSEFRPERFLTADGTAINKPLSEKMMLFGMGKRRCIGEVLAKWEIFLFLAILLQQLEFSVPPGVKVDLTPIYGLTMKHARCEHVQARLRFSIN
# Summary of the method: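 Signal from luciferin formed by CYP1A2 from a proluciferin substrate is read as luminescence, expressed in relative luminescence units. Compounds sit with enzyme 10 min, NADPH-driven reaction runs 1 h, all at room temperature.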
# [13] = biological target: Voltage-gated inwardly rectifying potassium channel KCNH2 (Homo sapiens) (UniProt Q12809); assay: Human Ether-a-go-go-Related Gene (hERG) channel small molecule antagonists: fluorescence cell-based qHTS assay (AID 1671200); also: nearly all actives have a fitted effect of over 50% in size; also: potency is read from the fitted curve at half-maximal effect
# Voltage-gated inwardly rectifying potassium channel KCNH2 (Homo sapiens), sequence (Q12809 whole entry, looked up): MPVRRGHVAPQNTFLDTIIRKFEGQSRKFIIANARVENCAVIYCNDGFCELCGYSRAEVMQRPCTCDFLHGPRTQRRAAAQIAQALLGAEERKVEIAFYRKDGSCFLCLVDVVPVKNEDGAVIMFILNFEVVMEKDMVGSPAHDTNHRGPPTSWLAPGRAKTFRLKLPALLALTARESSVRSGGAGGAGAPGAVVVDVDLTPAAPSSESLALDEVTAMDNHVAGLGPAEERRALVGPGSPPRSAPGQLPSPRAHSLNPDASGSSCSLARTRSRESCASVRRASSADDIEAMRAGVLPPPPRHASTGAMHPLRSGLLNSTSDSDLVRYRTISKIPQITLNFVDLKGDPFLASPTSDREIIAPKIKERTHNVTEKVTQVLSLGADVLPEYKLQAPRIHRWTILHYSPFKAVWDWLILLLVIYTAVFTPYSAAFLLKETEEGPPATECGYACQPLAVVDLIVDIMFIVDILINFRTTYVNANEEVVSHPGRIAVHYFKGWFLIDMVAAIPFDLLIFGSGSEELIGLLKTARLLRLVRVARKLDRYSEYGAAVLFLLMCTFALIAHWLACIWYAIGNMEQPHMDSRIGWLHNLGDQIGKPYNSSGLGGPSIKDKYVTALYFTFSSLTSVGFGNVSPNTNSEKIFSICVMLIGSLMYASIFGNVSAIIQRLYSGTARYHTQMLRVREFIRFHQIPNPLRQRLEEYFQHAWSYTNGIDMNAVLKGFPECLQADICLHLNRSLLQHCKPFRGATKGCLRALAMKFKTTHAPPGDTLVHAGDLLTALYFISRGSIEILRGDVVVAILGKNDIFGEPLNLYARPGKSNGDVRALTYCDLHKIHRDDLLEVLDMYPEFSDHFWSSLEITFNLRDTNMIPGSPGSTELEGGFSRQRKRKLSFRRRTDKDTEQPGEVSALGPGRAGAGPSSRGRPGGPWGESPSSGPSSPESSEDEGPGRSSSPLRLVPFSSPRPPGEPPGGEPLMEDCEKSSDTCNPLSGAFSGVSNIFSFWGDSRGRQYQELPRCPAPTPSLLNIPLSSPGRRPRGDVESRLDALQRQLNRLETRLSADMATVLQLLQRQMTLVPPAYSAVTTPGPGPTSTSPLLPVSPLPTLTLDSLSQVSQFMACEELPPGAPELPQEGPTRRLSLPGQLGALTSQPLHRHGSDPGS
# Summary of the method: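 First, 1000 cells per well are seeded and cultured overnight at 37 C. Next, FluxOR II dye is loaded for 1 h at room temperature, protected from light. After 10 more minutes, stimulus is added and fluorescence is read.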
# [14] = biological target: Cytochrome P450 3A4 (Homo sapiens) (UniProt P08684); assay: Cytochrome P450 Family 3 Subfamily A Member 4 (CYP3A4) small molecule antagonists: luciferase reporter qHTS assay (AID 1671201); also: nearly all actives have a fitted effect of over 50% in size; also: potency is read from the fitted curve at half-maximal effect
# Cytochrome P450 3A4 (Homo sapiens), sequence (P08684 whole entry, looked up): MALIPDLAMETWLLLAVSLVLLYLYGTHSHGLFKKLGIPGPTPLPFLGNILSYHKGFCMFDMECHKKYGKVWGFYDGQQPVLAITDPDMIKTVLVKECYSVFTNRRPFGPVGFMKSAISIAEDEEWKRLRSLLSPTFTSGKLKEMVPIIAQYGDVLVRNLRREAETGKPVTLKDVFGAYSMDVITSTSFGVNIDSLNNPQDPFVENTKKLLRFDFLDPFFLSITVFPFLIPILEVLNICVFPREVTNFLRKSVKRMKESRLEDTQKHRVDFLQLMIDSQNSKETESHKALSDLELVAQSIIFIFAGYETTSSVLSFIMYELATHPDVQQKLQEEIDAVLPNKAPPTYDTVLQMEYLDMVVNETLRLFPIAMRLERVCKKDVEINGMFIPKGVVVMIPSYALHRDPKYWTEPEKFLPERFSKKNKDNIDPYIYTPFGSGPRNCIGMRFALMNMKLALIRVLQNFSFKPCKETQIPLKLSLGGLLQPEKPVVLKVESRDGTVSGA
# Summary of the method: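 Enzyme and proluciferin substrate are mixed with test chemicals for 10 min, then NADPH regeneration system drives turnover for 1 h at room temperature. A detection reagent halts the reaction; luminescence after 20 min gives relative activity.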
# [15] = biological target: Acetylcholinesterase (Homo sapiens) (UniProt P22303); assay: Acetylcholinesterase (AChE) small molecule antagonists: colormetric cell-based qHTS assay (AID 1347395; calls by dose curve; also: nearly all actives have a fitted effect of over 30% in size)
# Summary of the method: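 Quantitative HTS in attached SH-SY5Y cells: 30 min compound exposure, then 90 min with acetylthiocholine and DTNB at 37 C; colour from thiocholine reports AChE activity.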
SMILES,Potency [1],Potency [2],Potency [3],Potency [4],max activation [5],outcome [6],Potency [7],Potency [8],Potency [9],Potency [10],Potency [11],Potency [12],Potency [13],Potency [14],Potency [15]
COP(=O)(OC)OC=C(Cl)Cl,inactive,inactive,inactive,inactive,0.647% (inactive),inactive,inactive,inactive,inactive,inactive,inactive,inactive and 15.4 µM (active),inactive,inactive,
CC(Cl)(Cl)C(=O)O,inactive,inactive,inactive,inactive and 61.3 µM (active),,,inactive,inactive,inactive,inactive,inactive and 63.3 µM (active),,inactive,inactive,inactive
Nc1ccc(Cl)cc1,inactive,inactive,inactive,inactive and 62.2 µM (active),,,inactive,inactive,20 µM (active) and 31.7 µM (active) and 60.8 µM (active),39.9 µM (active) and 20.4 µM (active),39.9 µM (active) and 32.3 µM (active),,inactive,inactive,inactive
O=C(O)C(Cl)(Cl)Cl,inactive,inactive,inactive,inactive,-1.14% (inactive),inactive,inactive,inactive,inactive,20 µM (active),inactive,,inactive,inactive,inactive
C=CCOC(Cn1ccnc1)c1ccc(Cl)cc1Cl (centres undefined),48.7 µM (active) and 38.6 µM (active),inactive,inactive,48.7 µM (active) and 15.4 µM (active) and 11.9 µM (active),,inactive,inactive,inactive,,,,,24.6 µM (active) and 21.9 µM (active) and 23.9 µM (active),,inactive
CC(=O)[O][Hg][c]1ccccc1,762 nM (active) and 1.09 µM (active) and 1.88 µM (active),inactive,5.4 µM (active) and 5.45 µM (active) and 11.9 µM (active),inactive,-23.3% (inactive),inactive,62.7 µM (active) and 56.4 µM (active),inactive,353 nM (active) and 564 nM (active) and 1.74 µM (active),8.86 µM (active) and 8.94 µM (active) and 17.4 µM (active),3.96 µM (active) and 2.52 µM (active) and 4.36 µM (active),17.7 µM (active) and 22.4 µM (active) and 27.5 µM (active),13.7 µM (active) and 13.8 µM (active),4.98 µM (active) and 7.96 µM (active) and 12.3 µM (active),inactive
O=P1(N(CCCl)CCCl)NCCCO1 (centres undefined),inactive,inactive,inactive,inactive,,,inactive,inactive,inactive,71.8 µM (active) and inactive,inactive,inactive,inactive,,inactive
CCCCCC[n+]1ccccc1,inactive,inactive,inactive,11 µM (active) and inactive,,,,,,inactive,inactive,,inactive,inactive,
Cc1cc(Cl)ccc1OCC(=O)O,inactive,inactive,inactive,inactive,,,inactive,inactive,inactive,inactive and 39.9 µM (active),,inactive,inactive,inactive,inactive
O=C(O)c1ccccc1O,inactive,inactive,inactive,,,,,,,,,,inactive,,
CCCC[n+]1ccc(C)cc1,inactive and 54.2 µM (active),inactive,inactive and 19.4 µM (active),inactive and 5.45 µM (active),,,,,inactive and 449 nM (active),inactive,inactive and 22.3 µM (active),,inactive,inactive,
CCCCCCCCCCCCCCCCn1cc[n+](C)c1,,inactive,,7.86 µM (active) and inactive and 6.13 µM (active),,,,inactive,,,,36.4 µM (active) and inactive and 71.2 µM (active),,,inactive
CCCCCCCCCCCCn1cc[n+](C)c1,,inactive,24.5 µM (active) and inactive,,,,,,,,9.01 µM (active) and inactive and 64.3 µM (active),,,80.3 µM (active) and inactive,
O=C(O)COc1ccc(Cl)cc1Cl,inactive,inactive,inactive,inactive,,,inactive,inactive,inactive and 35.6 µM (active),70.7 µM (active) and inactive,,,inactive,inactive,inactive
CCCCCCn1cc[n+](C)c1,inactive,inactive,inactive,inactive and 12.4 µM (active) and 7.57 µM (active),,,,,,inactive and 23.4 µM (active),inactive,inactive,inactive,inactive,
CCCC[n+]1cccc(C)c1,inactive,inactive,inactive,inactive,,,,,inactive,inactive,inactive,,inactive,inactive,
